# High-throughput results from PubChem.
# Only some compounds are listed: those with a hit (about 0.59% of all), similar ones and a draw of the others.
# LDHA inh – LDHA (human) enzyme inhibition; P00338; purified LDHA, NADH/diaphorase-resazurin fluorescence; hits give low values; activity change, % (values are at about 110 or 230 µM); 0.15% of 480,000 active; AID 1347041; in the data active = activity change below about -30%; inconclusive = mostly about -25% to -30%;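 also: plate controls were DMSO wells for no effect and wells without enzyme for full effect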
#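 Enzyme activity of human lactate dehydrogenase 5 (2 nM; 0.06 mM NADH, 0.2 mM pyruvate, 5 min, RT) is measured via a resazurin/diaphorase fluorescence readout of residual NADH.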
# Vif-A3F inh – Vif-A3F binding inhibition. 0.2% of 390,000 active. HeLa A3F-eYFP + Vif (tagged APOBEC3F with the HIV-1 protein that degrades it), YFP fluorescence increase. AID 602313. Potency, µM (doses to about 46.1 µM), for the others: at the top dose activity, negative = active; also: potency is read from the fitted curve at half-maximal effect; % of control where 0% means no effect; nearly all actives have a fitted effect of over 65% in size
#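 HeLa cells stably expressing A3F-eYFP plus Vif, plated and incubated overnight at 37 deg C, then exposed to compounds overnight at 37 deg C. Blocked degradation read as raised yellow fluorescence (Ex 488/Em 500-530).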
# PTHR1 ag – agonists of human PTHR1 parathyroid hormone receptor. 0.075% of 410,000 active. Q03431. Potency, µM (series often up to 115 µM), for inactives: top-dose activation, usual class: activators. HEK293 GP2 PTHR1 cells, GloSensor cAMP luminescence, 1 h; also: potency is read from the fitted curve at half-maximal effect; nearly all actives have a fitted effect of over 55% in size
#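 HEK-293-derived GP2 cells expressing PTHR1 and a GloSensor cAMP reporter, 3,000/well, plated overnight, given luciferin plus IBMX (each 0.5 mM as added) for 1 h at 37 °C, then compound for 1 h at 37 °C. Luminescence was read after 15 min at room temperature.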
# Vif-A3G inh – blocks the Vif interaction with human APOBEC3G; Q9HC16; AID 602310; Potency, µM (series often up to 46.1 µM), for the others: top-dose activity, negative = active, most hits filed as inhibitors; 0.076% of 410,000 active; HeLa A3G-eYFP + Vif (tagged APOBEC3G with the HIV-1 protein that degrades it), YFP fluorescence, overnight; also: potency is read from the fitted curve at half-maximal effect; % is scaled to controls: 0 for no effect and ±100 for the full control effect; nearly all actives have a fitted effect of over 60% in size
#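 HeLa cells stably expressing Vif and C-terminally eYFP-tagged A3G, seeded overnight at 37 deg C, then exposed to compound by pintool overnight at 37 deg C. Rise in yellow fluorescence (Ex 488/Em 500-530, Acumen) marks blocked Vif-driven A3G degradation.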
# PINK1 modulator – PINK1 expression modulation | Potency, µM (highest dose often 76.6 µM), without a hit: at the top dose activation (PINK1 increase), actives largely listed as activators | 0.2% of 410,000 active | PINK1 immunofluorescence, high-content cytometry, 24 h; active = well fitted activation curve with a large enough effect; inconclusive = small, poorly fitted or top-dose-only effect; cell line not stated here; also: potency is read from the fitted curve at half-maximal effect; % of control where 0% means no effect; nearly all actives have a fitted effect of over 65% in size
#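 PINK1 protein, normally rapidly degraded, was detected by immunofluorescence after 24 hour compound treatment of a stable cell line. Titration data (5 concentrations) came from laser-scanning cytometry, with CCCP-treated wells as controls.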
# mIDH1 inhibitor – blocks human mutant IDH1 R132H enzyme. AID 602179. 0.093% of 390,000 active. O75874. Potency, µM (top dose mostly 76.6 µM), for the others: at the highest dose activity change, negative = inhibition, usual class: inhibitors. IDH1-R132H enzyme, NADPH consumption, diaphorase/resazurin fluorescence; also: potency is read from the fitted curve at half-maximal effect; % is scaled to controls: 0 for no effect and ±100 for the full control effect; nearly all actives have a fitted effect of over 65% in size
# Target sequence (O75874 whole entry R132H, stated change not applied): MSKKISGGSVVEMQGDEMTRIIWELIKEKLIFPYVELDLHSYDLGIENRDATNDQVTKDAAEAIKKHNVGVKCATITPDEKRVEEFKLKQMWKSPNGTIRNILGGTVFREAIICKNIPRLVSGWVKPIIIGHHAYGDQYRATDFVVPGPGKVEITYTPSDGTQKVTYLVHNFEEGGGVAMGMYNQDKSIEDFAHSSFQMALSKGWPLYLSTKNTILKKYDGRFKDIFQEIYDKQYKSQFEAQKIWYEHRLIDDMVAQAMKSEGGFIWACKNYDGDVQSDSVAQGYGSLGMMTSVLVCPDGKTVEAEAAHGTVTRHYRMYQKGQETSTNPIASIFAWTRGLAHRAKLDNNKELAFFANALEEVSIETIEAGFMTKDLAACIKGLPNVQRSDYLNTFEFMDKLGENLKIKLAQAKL
#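 IDH1-R132H (0.5 ug/mL dispensed) in pH 7.5 Tris buffer was preincubated 30 min with compound, then given a substrate mix of 0.016 mM NADPH and 2 mM alpha-KG for 80 min at room temperature; remaining NADPH was read by diaphorase/resazurin fluorescence.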
# Numbers without * were called inactive; i = inactive; u = inconclusive; x = no result given; ! = not confirmed by another sample; [ ] = dose if it differs, or a comment. Unless noted, calls follow the shape of the dose curve; as a rule, active = well fitted curve in the direction sought with a large enough effect; inconclusive = small, poorly fitted or top-dose-only effect, or another doubt; inactive = no such curve, though single readings can be large; an effect the other way counts as inactive or inconclusive.
SMILES,LDHA inh,Vif-A3F inh,PTHR1 ag,Vif-A3G inh,PINK1 modulator,mIDH1 inhibitor
CC(C)CC(NC(=O)C1CC1)c1cccs1 (stereo not drawn),-1,x,x,x,x,x
COC(=O)c1cccc(S(=O)(=O)N(Cc2ccco2)Cc2cc3ccc(OC)cc3[nH]c2=O)c1,-3,0%,-6%[57.5 µM],-1%,14µM*,4%
CCN1/C(=C/C=C2/SC(=Nc3cccc4ncccc34)N(C)C2=O)Sc2ccccc21,-3,3.5µM*,-13%,-22%,4%,0%
O=C(NCc1cccc(Cl)c1)C(=O)Nc1ccc2cc[nH]c2c1,-6,x,x,x,x,x
CCOC(=O)c1c(C)c(C(=O)Nc2ccc(Cl)cc2)c(C)n1CC,-3,x,x,x,x,x
CN(Cc1cccc(F)c1)C(=O)COc1ccc2ccc(=O)oc2c1,-9,x,x,x,x,x
CCc1cc(=S)n2c([nH]c3ccccc32)c1C#N,-20,2%,-12%,-2%,16µM*,0%
CCOc1ccc2nc(N3C(=O)/C(=C/c4ccc(Cl)cc4)NC3=S)sc2c1,-4,5µM*,-49%,-3%,u,0%
Cc1cccc(-c2nc(C#N)c(N3CCCCC3)o2)c1,-3,-2%,i,-9%,-1%,-8%
CC(NC(=O)/C(=C/c1ccc(OC(F)F)cc1)c1ccccc1)c1ccccc1 (stereo not drawn),-3,7%,-47%,-5%,45µM*,2%
CCCCc1c(C)[nH]n(-c2nc(C)c(C(=O)Nc3ccccc3)s2)c1=O,-3,x,x,x,x,x
NC(=S)n1[nH]c(-c2ccc([N+](=O)[O-])cc2)c(N=Nc2ccc(Cl)cc2)c1=O,-8,-33%,-33%,-6%,11µM*,-9%
Cc1cc2c(cc1S(=O)(=O)N1CCC(C(=O)N3CCc4ccccc43)CC1)OC(C)C(=O)N2 (stereo not drawn),3,x,x,x,x,x
O=C(N/N=C/c1ccc([N+](=O)[O-])s1)c1ccccc1,-63*,0%,i,-7%,-1%,1%
Oc1ccc(-c2cnc3c(Nc4cccc(OC(F)(F)C(F)F)c4)nccn23)cc1,-5,x,-16%,-5%,12%,x
CC(C)c1cc(-c2nc(-c3ccc4c(c3)OCO4)no2)n[nH]1,-6,x,x,x,x,x
Cc1cc(C(=O)OC(C)C(=O)NC(N)=O)c2ccccc2n1 (stereo not drawn),-32*,x,x,x,x,x
c1ccc(-c2cc3c(ccc4nonc43)nn2)cc1,0,-11%,i,-1%,0%,2%
Cc1cccc(-c2nc(C#N)c(N3CCOCC3)o2)c1,-31*,x,x,x,x,x
Cc1cc(C)c(S(=O)(=O)n2ccc3ccccc32)c(C)c1,-2,3%,-6%,2%,40µM*,6%
Cc1ccn2c(NCc3ccccc3)c(-c3cccc(SC4CCCCC4)c3)nc2c1,5,0%,-88%,2%,25µM*,10%
CCCSc1nnc(-c2ccccc2NC(C)=O)c(=O)[nH]1,-2,x,x,x,x,x
O=C(CSc1nc2ccccc2s1)c1cccc(C(F)(F)F)c1,8,x,x,x,x,x
Cc1nn2c(NCc3ccccn3)cc(C(C)(C)C)nc2c1-c1ccccc1,-2,0%,-12%,-4%,18µM*,2%
CN(C)c1c2ccccc2nc2c(F)c(F)c(F)c(F)c12,2,u,-33%,u,13%,3%
SMILES,LDHA inh,Vif-A3F inh,PTHR1 ag,Vif-A3G inh,PINK1 modulator,mIDH1 inhibitor
O=C1CCCC2=C1C(c1ccc(Br)cc1)c1c([nH]c(=S)[nH]c1=O)N2 (stereo not drawn),-13,2%,-8%[57.5 µM],-5%,7%,2%
CCOC(=O)c1c(NC(=O)c2ccc(S(=O)(=O)N3CCC(C)CC3)cc2)sc2c1CCN(C)C2,-3,10µM*,-18%,u,21%,-28%
CCN(CC)S(=O)(=O)NC(C)Cc1cccs1 (stereo not drawn),7,x,x,x,x,x
Cc1ccc(S(=O)(=O)N2CCN(c3ccc([N+](=O)[O-])c4cccnc34)CC2)cc1,-31*!,-17%,-9%,-14%,0%,9%
CCC(OC(=O)c1cc2sccc2n1C)C(=O)NCC1CCCO1 (stereo not drawn),-5,2%,-23%,1%,2%[38.3 µM],7%
CC(C)CSC1=NSC2=NC(=O)/C(=C\c3coc4ccccc4c3=O)C(=N)N12,-6,22µM*,-36%,u,u,-19%
Cc1ccc(NC(=S)NNc2ncc(C(F)(F)F)cc2Cl)cc1,-8,1%,-31%,-5%,32µM*,1%
Cn1cc(/C=C/c2cc[n+](C)cc2)c2cc(Cl)ccc21,14,u,i,u,u,1%
COc1cc(OC)cc(C(=O)N2CCN(C3CCCCC3)CC2)c1,-10,4%,i,3%,0%,-1%
Cc1ccc(C(C(=O)NC2CCCC2)N(Cc2ccc(F)cc2)C(=O)c2csnn2)o1 (stereo not drawn),-18,-8%,-1%,-1%,-3%,-3%
CCn1c(SCC(=O)c2c[nH]c3ccccc23)nnc1-c1cccs1,-3,22µM*,-5%[57.5 µM],11µM*,13%,16%
Cc1c(CC(=O)NCC(=O)O)c(=O)oc2cc3occ(-c4ccccc4)c3cc12,-85*,7%,i,-3%,-1%,-1%
COc1cccc(-n2c(C)c(C)c3c2ncn2nc(-c4ccco4)nc32)c1,-5,x,x,x,x,x
CCOc1cc(/C=C2\C(=N)N3N=C(S(=O)(=O)CC)SC3=NC2=O)ccc1OC(=O)c1ccco1,-12,u,-4%,0%,-1%,-1%
O=c1c(O)c(-c2cccs2)oc2ccc(Cl)cc12,9,u,-3%,u,0%,3%
Cc1ccc([N+](=O)[O-])cc1C#Cc1ccccc1,5,x,x,x,x,x
COc1cc(/C=C(\C#N)c2nc3ccccc3s2)ccc1OCC(=O)Nc1ccccc1,4,u,i,10µM*,3%,8%
Cc1ccc(/C=C(\C#N)C(=O)Nc2c(C)cccc2C)s1,-17,-17%,i,-1%,2%[38.3 µM],0%
CCC(Oc1ccc(F)cc1)C(=O)Nc1cc(-c2ccc(C)cc2)no1 (stereo not drawn),1,-6%,-12%,-3%,-1%,-5%
